# In PubChem BioAssay AID651821 (The Scripps Research Institute Molecular Screening Center, 2012):
# Screen size: about 370,000 compounds; about 4,700 (1.3%) were called active. What follows is part of a selection rich in actives, with near analogues and random picks from the rest. A number with no mark means an inactive call.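 Rule for the calls: active = inhibition above the plate cutoff, the mean of all test compounds on that plate plus 3 SD (cut at about 35% in these data); inactive = the rest.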
# Test: small molecules binding CAG repeat RNA – biochemical, fluorescence, primary screen (AID 651821);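 note: 0% = DMSO alone and 100% = 100 µM mitoxantrone as full dye displacement; higher means more dye released from RNA so lower well fluorescence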
# Conditions: r(CAG) RNA repeat, TO-PRO-1 dye displacement fluorescence; at 3 µM; active compounds read high
row,Structure (SMILES),inhibition
1,CCOC(=O)c1c(-c2ccc(-c3ccccc3)cc2)csc1NC(=O)CCC(=O)O,43.3% (active)
2,Cc1cc(C(=O)Nc2ccc(C)c(S(=O)(=O)N3CCOCC3)c2)c2ccccc2n1,5.4%
3,Cc1ccccc1C(=O)N1CCC(C(=O)Oc2ccc(C#N)cc2)CC1,-7.52%
4,C[C@@H]1ON(C)[C@H]2C[C@H]3c4cc(N5CCOCC5)ccc4CCN3C[C@@H]12,0.67%
5,COc1ccc(C(CNC(=O)c2cccc(S(=O)(=O)Nc3ccccc3Cl)c2)N2CCOCC2)cc1 (stereo unspecified),46.8% (active)
6,CCOC(=O)C1C(C)C(C(C)(C)C)N(S(=O)(=O)c2ccc(C)cc2)C1c1ccccc1 (stereo unspecified),1.44%
7,CC(Oc1ccccc1[N+](=O)[O-])C(=O)N/N=C/c1ccoc1 (stereo unspecified),6.95%
8,COC(=O)C1CN(Cc2ccc(F)cc2)CCS(=O)(=O)N1Cc1ccc(Cl)cc1 (stereo unspecified),2.48%
9,C/C=C/C(=O)OCC(=O)Nc1ccc(F)cc1Cl,4.85%
10,CN1CCN(S(=O)(=O)c2cccc(C(=O)Nc3sccc3C#N)c2)CC1,44.6% (active)
11,Cc1ccc(CSc2nsc(C)c2C#N)cc1,-2.07%
12,O=C(Nc1c(-c2ccccc2)nc2c(Br)cc(Br)cn12)c1ccco1,7.88%
13,O=C(O)CC/C(=C\c1cc2c(cc1Br)OCO2)c1nc2ccccc2s1,38.8% (active)
14,CC(CCN1CCC(C(O)(c2ccccc2)c2ccccc2)CC1)Oc1ccc([N+](=O)[O-])cc1Cl (stereo unspecified),2.17%
15,O=C1NC(=O)C2C1C(c1ccc([N+](=O)[O-])cc1)=NN2Cc1ccccc1 (stereo unspecified),10.9%
16,Cc1ccccc1S(=O)(=O)N1[C@@H](c2cccc(Cl)c2)C(C(=O)O)=CC[C@H]1c1ccc(Cl)cc1,81.4% (active)
17,O=C(N/N=C/c1c(Cl)[nH]c2ccccc12)c1sc2ccccc2c1Cl,35.6% (active)
18,COc1ccccc1C(=O)Nc1nc2nc(-c3ccccc3)cc(=O)n2[nH]1,7.94%
19,O=C(c1cccc(C(F)(F)F)c1)N1CC[C@H]2[C@H](CCCN2Cc2cc(F)cc(F)c2)C1,-2.78%
20,CCOc1ccc(OCCSc2nc3ccccc3n2CC(=O)O)cc1,7.86%
21,CCCc1nc2c([nH]1)C(c1cccnc1)C(C#N)=C(N)O2 (stereo unspecified),0.75%

row,Structure (SMILES),inhibition
1,Clc1ccc(-n2c(COc3ccccc3)nnc2SCc2nc3ccccc3[nH]2)cc1,2.7%
2,O=C(CC(O)(C(F)(F)F)C(F)(F)F)Nc1ccc(Cl)c(Cl)c1,4.89%
3,O=C(CSc1nc2ccccc2s1)NN=Cc1ccc(O)cc1O,11%
4,C[C@@H]1CN([C@@H](C)CO)S(=O)(=O)c2ccc(-c3ccc(C(=O)N(C)C)cc3)cc2O[C@@H]1CN(C)Cc1ccccc1C(=O)O,3.43%
5,Cc1ccc(C(=O)C2CCN(CC(=O)NCCC(C)C)CC2)cc1,-4.12%
6,CS(=O)(=O)c1ccccc1C(=O)Nc1ccc2sccc2c1,2.53%
7,C=CCN1C(=O)[C@@H](CC(=O)N2CCN(C(=O)c3ccco3)CC2)[C@]2(C(=O)OC)CCCCC=C12,7.73%
8,C#CCN([C@H](C(=O)OC)C(C)CC)S(=O)(=O)c1ccccc1Br (stereo partly specified),-1.79%
9,COC(=O)C1=C(C)N(Cc2ccccc2C(F)(F)F)C(=NCC2CC2)NC1c1cccc(Cl)c1 (stereo unspecified),2.17%
10,Cc1ccc(S(=O)(=O)N[C@H](CO)C(C)C)cc1,2.22%
11,CN(CCc1ccccc1)C(=O)c1cccc(NC(=O)Cc2ccc([N+](=O)[O-])cc2)c1,1.94%
12,CCOc1ccc(CC(=O)Nc2ccc(S(=O)(=O)Nc3cc(C)on3)cc2)cc1OCC,22.4%
13,COc1ccc(CSc2nnc(SCC(=O)Nc3ccccc3C(F)(F)F)s2)cc1,0.71%
14,COc1cc(OC)c(C(=O)NNC(=O)c2ccc(NS(=O)(=O)c3cccs3)cc2)cc1OC,8.73%
15,Cc1cc(C)cc(OCC(=O)Nc2cc(NC(=O)COc3cc(C)cc(C)c3)cc(C(=O)O)c2)c1,61.8% (active)
16,Cn1c(SCc2nc3ccccc3s2)nnc1-c1ccc2c(c1)OCO2,-0.18%
17,O=S(=O)(Nc1ccc(OC(F)(F)F)cc1)c1cccc2nonc12,3.85%
18,Cc1ccc(-n2c(SCC(=O)Nc3ccc4c(c3)OCO4)nnc2-c2ccccn2)cc1,-1.61%
19,C=CCn1c(N)cc(=O)nc1SCC(=O)Nc1cccc2ccccc12,3.99%
20,O=C1c2cccc3cccc(c23)C(=O)N1c1cccc(O)c1,4.62%
